From PubChem BioAssay
Rows were chosen to be rich in hits. Some 10% of all compounds tested hit in one or more screens of this group.
PNC assembly inh: blocks assembly of the perinucleolar compartment; activity change (PNC), negative = inhibition, % at 10 µM; AID 2417; PC3M PTB-GFP, PNC prevalence imaging, 16 h; active compounds read low; actives 3.1% (n = 140,000);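 active = readout at or below -70, meaning at least 70% loss of cells showing the perinucleolar compartment, a nuclear body marking cancer cells; inconclusive = readout between -30 and a set limit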
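PC3M cells stably expressing PTB-GFP, 750–1000 cells/well, treated 16 h at 37 °C with compound (23 nl of library stock), in duplicate. After paraformaldehyde fixation and Hoechst stain, imaged at 20x; PNC prevalence scored by image analysis.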
ALDH1A1 inh: blocks purified human ALDH1A1 activity; actives 7.3% (n = 220,000); Potency, µM (series often up to 75.3 µM), usual class: inhibitors; P00352; Purified ALDH1A1, NADH fluorescence, propionaldehyde substrate
Target sequence (P00352 whole entry, looked up): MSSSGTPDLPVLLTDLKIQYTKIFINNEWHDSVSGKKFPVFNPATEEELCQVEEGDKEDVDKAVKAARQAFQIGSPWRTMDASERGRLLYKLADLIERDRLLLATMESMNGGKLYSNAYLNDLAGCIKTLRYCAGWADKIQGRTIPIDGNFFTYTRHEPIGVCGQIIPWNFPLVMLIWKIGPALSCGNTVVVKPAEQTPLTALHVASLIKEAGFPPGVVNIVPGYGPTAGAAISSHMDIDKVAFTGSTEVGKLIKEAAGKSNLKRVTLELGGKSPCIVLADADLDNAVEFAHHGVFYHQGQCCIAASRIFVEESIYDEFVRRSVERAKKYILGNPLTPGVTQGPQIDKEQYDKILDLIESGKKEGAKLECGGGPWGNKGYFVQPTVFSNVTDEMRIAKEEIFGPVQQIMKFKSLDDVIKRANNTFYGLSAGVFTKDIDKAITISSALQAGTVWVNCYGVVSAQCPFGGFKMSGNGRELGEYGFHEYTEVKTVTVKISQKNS
LMNA splice mod: LMNA splicing modulation; HeLa LMNA splicing GFP/RFP minigene ratio, 48 h; Potency, µM (top dose mostly 46.1 µM), actives largely listed as inhibitors; actives 0.01% (n = 200,000); AID 1487; active = well fitted inhibition curve with a large enough effect in the signal ratio, with a control signal flat, not every such curve was filed as active; inconclusive = small, poorly fitted or top-dose-only effect, or effect the other way, or a change in a side signal; the % refers to the signal ratio
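S3 HeLa cells stably expressing lamin A-EGFP splicing minigene plus DsRed2, 600 cells/well, 48 h compound exposure at 37C. Laser-scanning cytometry; analysed as GFP (500-530 nm)/RFP (575-640 nm) total intensity ratio; 0.5% DMSO vehicle.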
HPGD block: HPGD (human) dehydrogenase inhibition | purified HPGD, NADH fluorescence kinetic, PGE2 substrate | Potency, µM, most hits filed as inhibitors | actives 4.3% (n = 150,000)
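NADH formation kinetics: reaction with 30 uM PGE2 and 1 mM NAD+ (final), 20 nM enzyme, Tris-HCl pH 8 with Tween 20, after 15 min compound preincubation at room temperature. Fluorescence change, last versus first of five reads.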
Luc counter: Kinase-Glo luciferase inhibition (counter-screen); Q27757; Kinase-Glo luciferase, ATP luminescence, 8 min; Potency, µM (highest dose often 38.3 µM), most hits filed as inhibitors; actives 0.28% (n = 200,000); AID 1379; active = well fitted inhibition curve with a large enough effect; inconclusive = small, poorly fitted or top-dose-only effect; also: nearly all actives have a fitted effect of over 60% in size
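Luminescence was the read-out, taken after 8-minute incubation at ambient temperature. Luciferase turned over luciferin with 10 uM ATP in imidazole pH 7.2 buffer containing KCl, MgCl2, Tween 20 and BSA.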
A number is an active result; – = inactive; ? = inconclusive; · = no result shown; ! = not confirmed by another sample; [ ] = dose if it differs, or a comment. Unless noted, calls follow the shape of the dose curve; as a rule, active = well fitted inhibition curve with a large enough effect (not every such curve was filed as active); inconclusive = small, poorly fitted or top-dose-only effect, or another doubt; inactive = no such curve, though single readings can be large or run the other way.

SMILES	PNC assembly inh	ALDH1A1 inh	LMNA splice mod	HPGD block	Luc counter
CCC(=Nc1cc(OC)ccc1OC)c1c(O)[nH]c(=O)[nH]c1=O	–	?	?	25.1µM	–
CC(C)OC(=O)Nc1cccc(Cl)c1	·	–	–	12.6µM	–
COC(=O)[C@@H]1C[C@@]2(O)[C@@H](O)[C@@H](O)[C@@H](O)C[C@H]2N1Cc1cccnc1	·	–	·	–	–
CCCC(C)C1(CC)C(=O)N=C(S)NC1=O (stereo not drawn)	·	–	–	–	–
COc1cc(/C=C2\C(=O)NC(=O)N(c3ccccc3)C2=O)cc(OC)c1OC	–	12.6µM	–	?	–
NC(=NCCc1ccc(I)cc1)SCCCc1cnc[nH]1	·	–	·	–	–
OC1(c2ccc(F)cc2)CC2CCC(C1)N2Cc1nnnn1C1CCCCC1 (stereo not drawn)	–	0.631µM	–	–	–
CN1CCN(c2ccc(C=O)cc2)CC1	?	12.6µM	–	–	–
CC1CC(C)C(=O)[C@H](C(O)CC2CC(=O)NC(=O)C2)C1 (stereo partly drawn)	·	–	·	–	–
COc1ccc(/C=C2/C(=O)NC(=O)N(c3ccc(C)c(C)c3)C2=O)cc1CN1C(=O)c2ccccc2C1=O	–	7.94µM	–	10µM	–
N[C@H](CCP(=O)(O)O)C(=O)O	·	–	·	–	–
CC(=O)Nc1ccc(C2CN(C)CC2C(=O)c2ccc(Cl)cc2)cc1 (stereo not drawn)	·	?	–	·	–
CN1CC(C(=O)c2ccc(Cl)cc2)C(c2ccc(N(C)C)cc2)C1 (stereo not drawn)	·	10µM	·	·	–
CCOCN(C(=O)CCl)c1c(C)cccc1CC	·	31.6µM!	–	–	–
CCCCCOc1ccc(C)cc1CN(CCCl)CCCl	·	20µM	·	·	·
CC(C)c1ccc2c(c1O)CCC1C3=C(CC[C@]21C)C(=O)OC3 (stereo partly drawn)	·	–	–	–	–
CC[C@@H](CO)NC(=O)[C@H]1C=C2c3cccc4c3c(cn4C)C[C@H]2N(C)C1	·	?	–	?	–
NC(CCl)=N[C@H]1CN2CCC1CC2	·	?	·	–	–[7.66 µM]
CC1=NN(c2ccccc2)C(=O)C1/C=C1\C(=O)NC(=O)N(c2ccc(C)c(C)c2)C1=O (stereo not drawn)	–	–	–	–	–
Nc1nc2c(ncn2[C@@H]2O[C@H](CO)[C@@H](O)[C@@H]2O)c(=[SH+])[nH]1.O=[N+]([O-])c1ccc(O)[c]([Hg])c1	·	0.0501µM	·	0.0251µM	2.82µM
CN1C[C@H](C(=O)N[C@]2(C)O[C@@]3(O)C4CCCN4C(=O)[C@H](Cc4ccccc4)N3C2=O)C[C@@H]2c3cccc4[nH]cc(c34)C[C@H]21 (stereo partly drawn)	·	–	?	–	–
C[C@@H](C(=O)O)c1ccc(-c2ccccc2)c(F)c1	·	–	?	28.2µM	–
CCC(=Nc1ccc(OC)cc1OC)c1c(O)[nH]c(=O)[nH]c1=O	-95.5	–	–	25.1µM	–
CCc1cccc(CC)c1N(COC)C(=O)CCl	·	–	–	–	–
C[C@@H](Cc1ccc(Cl)cc1Cl)NO	·	–[13.5 µM]	·	–	–[7.66 µM]
SMILES	PNC assembly inh	ALDH1A1 inh	LMNA splice mod	HPGD block	Luc counter
C=C(C)CN1C(=O)C(O)(CC(=O)c2ccc3c(c2)OCCO3)c2ccccc21 (stereo not drawn)	–	11.2µM	–	–	–
CC1=CCCC2C1(C)CCC(C)C2(C)CC/C(C)=C/C[n+]1cn(C)c2c(N)ncnc21 (stereo not drawn)	·	17.8µM	·	–	–
Cn1c(=O)c2c(nc(N/N=C/c3c(O)n(-c4ccccc4)c(=S)[nH]c3=O)n2C)n(C)c1=O	–	8.91µM	–	–	–
[N-]=[N+]=CC(=O)CC[C@H](N)C(=O)O	·	–[13.5 µM]	·	–	–[7.66 µM]
O=C(O)[C@@H](Br)[C@H](Br)C(=O)O	·	–[13.5 µM]	·	–	–[7.66 µM]
CCCCOCC1CO1 (stereo not drawn)	·	–	·	–	·
CC(C)(C)c1cc(O)ccc1O	·	3.55µM	?	–	–[7.66 µM]
Cc1ccccc1O	·	–	·	–	·
COc1ccc(C2=NCC(=O)N(CC(=O)NCc3ccco3)c3sc4c(c32)CCCC4)cc1	–	15.8µM	?	–	–
CCC(C)N=Cc1c(O)n(-c2ccccc2)c(=O)[nH]c1=O (stereo not drawn)	–	?	–	?	–
CC1=C2C(=O)[C@@H]3[C@@H](CC=C4C[C@@H](O)CC[C@@]43C)[C@H]2CC[C@@]12O[C@H]1C[C@H](C)CN[C@H]1[C@@H]2C	·	–[13.5 µM]	·	–	–[7.66 µM]
CCCOc1ccc2[nH]cc(C3=CCNCC3)c2n1	·	?	·	?	–
COc1cccc(CN2CCCCC2c2cccnc2)c1 (stereo not drawn)	-83.4	31.6µM	?	–	–
O=[As](O)(O)c1ccc2nc3cc([As](=O)(O)O)ccc3nc2c1	·	–[13.5 µM]	·	–	–[7.66 µM]
c1ccc(N2CC3(CCNCC3)C2)nc1	·	?	·	?	–
CCN1CCN(c2ccc(N)cc2)CC1	·	–	–	·	–
CNC(=O)CSP(=S)(OC)OC	·	?	–	–	–
O=C(N/N=C/C1C(=O)NC(=S)N(c2ccccc2)C1=O)c1cc(Br)c(O)c(Br)c1 (stereo not drawn)	·	12.6µM	·	·	–
COP(=S)(OC)SCN1C(=O)c2ccccc2C1=O	–	?	–	20µM	–
CN1CCN(c2ccc(N)cc2)CC1	–	31.6µM	–	–	–
CN1CCN(c2ccc(NC(=O)C(C)(C)C)cc2)CC1	–	–	–	–	–
COc1ccc2c(c1)[C@@]13CCCCC1[C@@H](C2)N(C)CC3 (stereo partly drawn)	·	–	·	–	–
COc1cc(Cc2ccc(N)c(OC)c2)ccc1N	-113.4	?	–	–	–
O=C1CN(C(=O)CN2CCCCC2)C(c2ccccc2)c2cc(Br)ccc2N1 (stereo not drawn)	-91.8	–	–	–	–
C=CCOCC1CO1 (stereo not drawn)	·	?	·	–	·
SMILES	PNC assembly inh	ALDH1A1 inh	LMNA splice mod	HPGD block	Luc counter
COc1ccc(O)c(C(C)(C)C)c1	·	–	·	–	–
COc1ccc(CN2CCCCC2c2cccnc2)cc1C (stereo not drawn)	–	–	–	–	–
CCCCCCCCCCCCCCCCOC[C@@H](O)COP(=O)([O-])OCC[N+](C)(C)C	·	–	·	–	–
CC(C)CC(=O)C[C@H](O)C(Cl)(Cl)Cl	·	–[13.5 µM]	·	–	–[7.66 µM]
CCCCCCCCOC(=O)c1ccccc1C(=O)OCCCCCCCC	·	25.1µM	?	–	·
C[C@H](NC(=O)[C@@H](N)Cc1ccc(O)cc1)C(=O)N[C@@H](Cc1ccccc1)C(=O)N[C@@H](Cc1ccccc1)C(N)=O	·	–	·	·	·
O=C(Nc1cccc(Cl)c1)OC1CN2CCC1CC2 (stereo not drawn)	·	–	·	·	·
CC(C)(C)c1ccccc1O	·	31.6µM	·	–	·
Cc1cccc(C2=NCC(=O)N(CC(=O)NCc3ccco3)c3sc4c(c32)CCCC4)c1	?	20µM	–	28.2µM	–
COc1cc(C2c3cc4c(cc3C(OC(C)=O)[C@H]3COC(=O)C23)OCO4)cc(OC)c1OC (stereo partly drawn)	·	–	?	–	–
